# HCMV antiviral: qHTS Assay for inhibitors of the human cytomegalovirus (HCMV). HFF cells, HCMV-luciferase reporter, 72 h; active compounds read low. AID 1259415, 2018. activity change, negative = inhibition, % at 57.5 µM. actives 4.5% (n = 410,000); in the data active = activity change below about -60%; inconclusive = no clear call, values can overlap the other calls; inactive = above about -39%
#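 Two compound doses tested in HFFs infected with HCMV-luciferase, MOI 1 PFU/cell, 72 h at 37C. Lysate luminescence read with OneGlo; data normalized against buffer-only and 10uM Salinomycin inhibitor controls.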
# Vaccinia mCherry: qHTS for Stage-Specific Inhibitors of Vaccinia Orthopoxvirus: mCherry Reporter Primary qHTS | Vaccinia virus mCherry reporter infection, fluorescence | Potency, µM (highest dose often 36.5 µM), actives largely listed as inhibitors | actives 0.63% (n = 310,000); calls by dose curve; tested in A549 cells; note: nearly all actives have a fitted effect of over 35% in size
# FMDV inh: High Throughput Screening for Foot and Mouth Disease Virus Antivirals | Potency, µM (doses to about 57.9 µM), usual class: inhibitors | FMDV antiviral cell-based qHTS | AID 1159524, 2015 | actives 1.2% (n = 410,000); calls by dose curve; tested in HEK293T cells; note: read-out not given here; nearly all actives have a fitted effect of over 45% in size
# FBPA Giardia inh: qHTS Assay for Inhibitors of Fructose-1,6-bisphosphate Aldolase from Giardia Lamblia | A8B2U2 | purified Giardia FBPA | Potency, µM (top dose mostly 59.6 µM), actives largely listed as inhibitors | actives 0.71% (n = 290,000) | AID 2451, 2010; note: nearly all actives have a fitted effect of over 55% in size
# Target sequence (A8B2U2 whole entry, looked up): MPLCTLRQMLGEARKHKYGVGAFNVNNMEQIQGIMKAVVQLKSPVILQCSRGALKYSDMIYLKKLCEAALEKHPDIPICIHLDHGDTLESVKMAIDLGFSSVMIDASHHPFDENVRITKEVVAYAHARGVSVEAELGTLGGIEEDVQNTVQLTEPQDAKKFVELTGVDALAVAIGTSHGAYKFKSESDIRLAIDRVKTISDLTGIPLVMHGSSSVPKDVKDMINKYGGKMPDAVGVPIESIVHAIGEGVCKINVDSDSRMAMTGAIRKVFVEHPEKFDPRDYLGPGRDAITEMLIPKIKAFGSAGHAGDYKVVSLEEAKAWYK
#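 Giardia FBPA (40 nM reagent) was preincubated 10 min at RT with compound (up to 57.5 uM final), then substrate plus GAPDH/TPI/NAD/arsenate coupling system with diaphorase/resazurin was added; resorufin fluorescence (525/598 nm) was read after 20 min.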
# HCV inh: qHTS Assay for Inhibitors of Hepatitis C Virus (HCV); Potency, µM (doses to about 41.8 µM), hits mostly inhibitors; Huh7.5.1 HCVcc-Cre infection, luciferase reporter, 44 h; AID 651820, 2012; actives 3.4% (n = 340,000)
#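 A cell-based infection assay in which seeded cells (1,000 per well) receive test compound after 4 h, are inoculated with HCVcc-Cre at approximately 0.5 moi, and are incubated 44 h before luminescence detection.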
# Vaccinia Venus: qHTS for Stage-Specific Inhibitors of Vaccinia Orthopoxvirus: Venus Reporter Primary qHTS; Potency, µM (titrated, usually from 36.5 µM), actives largely listed as inhibitors; Vaccinia virus Venus reporter expression, fluorescence; actives 0.46% (n = 330,000); calls by dose curve; tested in A549 cells; note: nearly all actives have a fitted effect of over 30% in size
# Numbers stand for hits; . = inactive; ? = inconclusive; / = not tested or not shown; ! = a repeat was not active; [ ] = remark or other dose. Rows were chosen to be rich in hits. Some 7.5% of all compounds tested hit in one or more screens of this group. Unless noted, calls come from the whole dose curve; as a rule, active = well fitted curve in the direction sought with a large enough effect; inconclusive = small, poorly fitted or top-dose-only effect, or another doubt; inactive = no such curve, though single readings can be large; an effect the other way counts as inactive or inconclusive.
SMILES,HCMV antiviral,Vaccinia mCherry,FMDV inh,FBPA Giardia inh,HCV inh,Vaccinia Venus
C#CC[N+](C)(C)CCCCCCCCC,-94.7,11.2µM,.,.,?,?
O=C(CCc1nc2ccccc2c(=O)[nH]1)N1CCN(S(=O)(=O)c2ccc(Cl)c(C(F)(F)F)c2)CC1,.,.,.,/,.,.
COC(=O)c1ccc2nc(-c3ccc(C)cc3)c(CC3CCCCC3)n2c1,.,.,.,/,/,.
CCc1c(C)nc2ncnn2c1N1CCCC(C(=O)NCCc2ccccc2)C1 (stereo not drawn),.,/,.,.,.,/
Cc1nc([N+](=O)[O-])c(Sc2nc3ccccc3[nH]2)n1Cc1ccccc1,.,?,?,.,?,.
O=[N+]([O-])c1cc(CN2CCN(c3ccccc3)CC2)c(O)c2ncccc12,-88.7,?,.,?,?,.
Cc1ccc(S(=O)(=O)NC2=C(N3CCN(Cc4ccccc4)CC3)C(=O)c3ccccc3C2=O)cc1,-65,.,.,?,.,.
CC(=O)c1c(C)[nH]c(C(=O)OCc2ccccc2)c1C,.,.,.,.,?,.
CC1=Nc2cc(C(=O)NCCc3ccc(Cl)cc3)ccc2Sc2c(C)ccc(C)c21,-88,?,.,/,/,.
Fc1cccc(CNc2ncnc3cc(Cl)ccc23)c1F,?,.,?,.,7.08µM,.
COc1cccc2sc(N(CCCN(C)C)C(=O)c3ccc(S(=O)(=O)N4CCCc5ccccc54)cc3)nc12,-71,/,?,.,14µM,/
Cc1ccccc1C(=O)Nc1nnc2n1CCS2,.,.,.,/,/,.
CCOCCCNC(=O)C(NC(=O)c1ccc(NC(C)=O)cc1)c1ccc(C)cc1 (stereo not drawn),.,.,.,.,.,.
CCn1c(C)nc2cc(C(=O)N/N=C/c3ccccc3)ccc21,.,.,.,.,.,.
Cc1ccc(-n2c(C)cc(C(=O)COc3cccnc3[N+](=O)[O-])c2C)cc1,-99,?,?,.,?,.
COc1ccc(C2=NN(C(=O)c3ccccc3)C(c3ccc(OC)c(OC)c3)C2)c(OC(C)=O)c1 (stereo not drawn),.,/,/,.,/,/
c1ccc(-c2nc(NCC3CCCO3)c3ccccc3n2)nc1 (stereo not drawn),-97,/,.,.,?,/
N#Cc1cc2c(nc1SCC(O)CS(=O)(=O)Cc1ccc(Cl)cc1)CCCC2 (stereo not drawn),-63.6,.,/,.,?,.
COc1ccc(Cl)cc1NC(=O)C1Cc2cc(S(=O)(=O)N3CCCC3)ccc2N1C(C)=O (stereo not drawn),.,.,.,/,?,.
COc1ccc(CCc2nnc(CCC(=O)NCC3CCCO3)o2)cc1 (stereo not drawn),-69,.,.,.,.,.
CCCCC1(CCCC)C(=O)NC(=Nc2cccc(C)c2)NC1=O,-61,?,.,.,?,10µM
CS(=O)(=O)N(CC(=O)NCC1CCCO1)c1ccc(F)c(Cl)c1 (stereo not drawn),-60.4,/,.,.,.,.
N/C(=N\OC(=O)CC1CCCCC1)c1ccncc1,.,/,.,.,.,/
CC(=O)Nc1nonc1-c1nc2ccccc2n1CC1CC1,-67,.,.,.,?,.
Cc1cc(C(=O)N2CCCC(C(=O)c3cccc(C(F)(F)F)c3)C2)n[nH]1 (stereo not drawn),.,/,.,.,?,/
SMILES,HCMV antiviral,Vaccinia mCherry,FMDV inh,FBPA Giardia inh,HCV inh,Vaccinia Venus
COc1ccc2c(c1)-c1nc(/N=C/c3ccc(O)c(OC)c3)sc1CC2,/,.,.,?,11µM,.
Cn1c(-[n+]2c(-c3ccccc3)cc(-c3ccccc3)cc2-c2ccccc2)nc2c([N+](=O)[O-])cccc21,-60.1,.,.,.,?,?
O=C(N/N=C/c1ccc([N+](=O)[O-])o1)c1ccc(O)cc1,-93,13µM,.,?,25µM,?
COc1ccc(C)cc1NC(=O)C1CCN(S(=O)(=O)c2cc(Br)cc3c2N(C(C)=O)CC3)CC1,.,.,.,/,/,.
O=C(N/N=C/c1cc2c3c(c1O)CCCN3CCC2)c1ccccc1O,-100,?,.,?,3.2µM,?
CCOc1ccccc1NC(=O)c1cc(S(=O)(=O)NCc2ccco2)ccc1F,.,/,.,/,.,/
O=C(COC(=O)/C=C/c1cccc(F)c1)NC1CCCCCC1,.,.,.,/,.,.
CCOC(=O)C1CCCN(C(=O)c2ccc(S(=O)(=O)NCc3ccco3)cc2)C1 (stereo not drawn),.,.,.,/,.,.
O=[N+]([O-])c1ccc(/C=N/Nc2ccc3ccccc3c2)o1,-72,/,.,.,.,/
Cc1cc(C)cc(N2C(=O)NC(=O)/C(=C\c3cccn3-c3ccc(Cl)cc3)C2=O)c1,.,.[1.46 µM],8.91µM,.,.,.
O=C(NCC1Cc2cccc(-c3cnccn3)c2O1)c1ccc(F)c(Cl)c1 (stereo not drawn),/,.,.,/,/,.
CCOC(=O)C(C)/C(C)=N/NC(N)=S (stereo not drawn),?,22.4µM,.,?,.,?
O=C(CCN1C(=O)/C(=C/c2ccccc2)SC1=S)Nc1cccnc1,.,.,.,.,.,.
COc1ccccc1CNC(=O)c1cnn(-c2nccc(-c3cccs3)n2)c1C,/,.,.,/,/,.
COc1ccc(N2CCN(CCCNC(=O)c3ccc4nc(Cc5ccccc5)oc4c3)CC2)cc1,-60,.,25µM,/,/,.
O=S(=O)(c1cccs1)N1CN(C2CCCCC2)c2nc3ccccc3nc21,.,.,.,.,?,.
CCOc1cccc2sc(N(CCCN(C)C)C(=O)c3ccc(C(=O)c4ccccc4)cc3)nc12,-77,.,.,.,?,.
Cc1cc(C)c(C)c(OCC(=O)NCC2CCCO2)c1 (stereo not drawn),.,/,.,.,.,/
O=C(Cn1c(=O)c2sccc2n(Cc2ccc([N+](=O)[O-])cc2)c1=O)NCCc1ccccc1,-72.8,.,?,.,?,.
COC(=O)CSc1nnc(-c2ccc(S(=O)(=O)N3CCCC3)cc2)o1,.,.,.,.,.,.
CCCCOc1ccc(S(=O)(=O)Nc2cccnc2)cc1,-75.9,.,/,.,10µM,.
CCN1CCN(C(=O)c2ccc(-c3nc4ccccc4s3)s2)CC1,.,.,.,.,?,.
COc1ccccc1Cc1c(-c2cccc(Cl)c2)nc2ccc(Br)cn12,.,.,.,/,/,.
COc1cccc(CNC(=O)CCCn2ncn3c(cc4occc43)c2=O)c1OC,.,.,.,/,/,.
C[C@H](CO)N1C[C@H](C)[C@@H](CN(C)S(C)(=O)=O)Oc2ccc(NS(=O)(=O)c3cn(C)cn3)cc2C1=O,.,.,.,/,.,.
CCn1cc(C(=O)NCCc2ccc(Cl)cc2)c(=O)c2cc(S(=O)(=O)N3CCc4ccccc4C3)ccc21,.,?,.,/,/,.
Cc1cc(=O)oc2ccc(OCC(=O)N(Cc3ccc(F)cc3)Cc3ccco3)cc12,.,.,20µM,.,3.2µM,.
O=S1(=O)CCO[C@H]2CCCC[C@@H]2N1Cc1ccccc1F,/,.,/,/,/,.
COc1ccc(Cc2c(O)nc(SCC(=O)NC(C)(C)C)[nH]c2=O)cc1,.,.,.,.,.,.
